Measurements published in paper PMC4336329 (PLoS ONE, 2015).
Out of some 310,000 compounds screened, about 14,000 (4.5%) showed an effect of 50% or more. Effects have a minus sign here. Shown is part of a subset that was picked to be rich in strong results.

biological target: human ether-à-go-go-related gene (hERG) potassium channel (human, UniProt Q12809); assay: primary screen, population patch clamp on CHO cells stably expressing hERG; higher = less effect of the substance
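Also: peak tail current of the secondary pulse compared with the same well before compound.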

human ether-à-go-go-related gene (hERG) potassium channel, sequence (Q12809 whole entry, looked up): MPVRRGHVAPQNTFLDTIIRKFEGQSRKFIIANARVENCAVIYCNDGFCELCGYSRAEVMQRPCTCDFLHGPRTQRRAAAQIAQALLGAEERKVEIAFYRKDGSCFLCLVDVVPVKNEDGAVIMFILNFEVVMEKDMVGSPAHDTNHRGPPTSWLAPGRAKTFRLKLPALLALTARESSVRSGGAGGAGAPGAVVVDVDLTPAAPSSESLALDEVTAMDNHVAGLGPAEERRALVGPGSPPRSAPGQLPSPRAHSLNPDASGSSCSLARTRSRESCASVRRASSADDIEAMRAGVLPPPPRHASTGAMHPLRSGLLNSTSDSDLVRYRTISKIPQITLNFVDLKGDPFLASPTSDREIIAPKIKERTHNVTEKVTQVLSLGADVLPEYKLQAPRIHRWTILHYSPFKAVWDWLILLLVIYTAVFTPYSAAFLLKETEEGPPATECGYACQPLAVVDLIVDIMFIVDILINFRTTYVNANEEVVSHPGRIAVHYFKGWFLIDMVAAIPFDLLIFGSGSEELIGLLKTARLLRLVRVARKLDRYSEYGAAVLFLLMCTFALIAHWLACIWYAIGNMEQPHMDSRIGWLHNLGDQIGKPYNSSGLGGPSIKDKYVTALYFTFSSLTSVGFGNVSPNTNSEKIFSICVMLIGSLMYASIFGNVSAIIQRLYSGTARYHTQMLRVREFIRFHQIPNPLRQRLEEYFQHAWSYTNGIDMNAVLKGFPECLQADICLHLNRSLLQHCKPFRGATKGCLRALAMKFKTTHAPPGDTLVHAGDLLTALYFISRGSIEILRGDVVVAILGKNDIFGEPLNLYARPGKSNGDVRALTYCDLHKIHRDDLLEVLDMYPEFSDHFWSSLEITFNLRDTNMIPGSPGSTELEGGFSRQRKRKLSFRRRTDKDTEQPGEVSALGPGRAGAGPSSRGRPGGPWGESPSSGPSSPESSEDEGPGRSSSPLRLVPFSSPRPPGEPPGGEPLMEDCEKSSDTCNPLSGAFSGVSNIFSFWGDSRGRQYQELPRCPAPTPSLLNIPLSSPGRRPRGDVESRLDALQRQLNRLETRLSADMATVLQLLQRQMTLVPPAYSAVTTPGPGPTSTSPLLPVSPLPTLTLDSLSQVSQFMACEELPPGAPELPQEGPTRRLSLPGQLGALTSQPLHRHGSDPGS

Compound | hERG current change (%, negative = inhibition) at 10uM [%]
COCc1cc(CN2CCCC(C(=O)Nc3ccc(-c4ccco4)cc3)C2)ccc1OC (stereo not shown) | -7.12
O=C1CC(N2CCOCC2)C(=O)N1CCc1ccccc1 (stereo not shown) | 6.86
O=C(C(=C1N(Cc2ccc(Cl)nc2)CCN1Cc1ccc(Cl)nc1)[N+](=O)[O-])C(Cl)Cl | -26.6
O=c1[nH]ncc2c3ccccc3n(Cc3ccccc3)c12 | 15.8
CCCc1cc(N2CCCC(C(=O)NCC)C2)n2ncnc2n1 (stereo not shown) | -27.3
CCOc1ccccc1N=Cc1c(O)c2ccccc2oc1=O | 15.4
CCCCN(C)CCNC(=O)CCn1nc(-c2ccc(Cl)cc2)ccc1=O | -67.1
O=C(O)CCCC(=O)Nc1nc2n(n1)C(c1ccc(F)cc1)CC(c1ccc(Cl)cc1)N2 (stereo not shown) | -0.46
Oc1ccccc1-[n+]1c(-c2ccccc2)cc(-c2ccccc2)c(O)c1-c1ccccc1.[O-][Cl+3]([O-])([O-])[O-] | 15.1
O=C(CCNS(=O)(=O)c1cccc2nsnc12)NC1CCCc2ccccc21 (stereo not shown) | 9.49
CCOc1ccc2nc(N3CCC(C(=O)NCCCN4CCOCC4)CC3)sc2c1 | -17.7
COc1ccc(OCC2CNC(=O)O2)cc1 (stereo not shown) | -26.2
Cc1ccc(CN2CCN(CC(=O)N3CCc4ccccc4C3)C2=O)cc1 | -50.8
CCOc1ccccc1OCCCOc1ccc(C)cc1Br | 7.97
COc1ccccc1-c1noc(CCC(=O)Nc2cc(C(F)(F)F)ccc2Cl)n1 | -3.68
OCCC1CN(Cc2cccn2-c2ncccn2)CCN1Cc1ccccc1 (stereo not shown) | -64.2
CCOc1cc(/C=N/NC(=O)c2ccc(N(C)S(=O)(=O)c3ccccc3)cc2)ccc1OC | -33
COc1ccc(C(=O)NC2CC2)cc1OC1CCN(Cc2ccc(F)cc2F)CC1 | -81.5
CC(C)CN(CC(C)C)CC(O)COc1ccc([N+](=O)[O-])cc1.Cl (stereo not shown) | -66.8
CSc1cccc(CN2CCN(CCC(C)C)C(CCO)C2)c1 (stereo not shown) | -33.2
CC(=O)Nc1ccc(S(=O)(=O)N(C)CC(=O)OCC(=O)N2CCCCC2)cc1 | -1.43
CC(c1ccccc1)N1CC(C(=O)O)CC1=O (stereo not shown) | 10.7
Br.CC(C)(C)C(=O)CN1C2=NCCN2c2ccccc21 | -32.1

Compound | hERG current change (%, negative = inhibition) at 10uM [%]
Oc1c(Br)cc(Br)cc1CN1CCN(Cc2ccccc2)CC1 | -3.14
CN(C)C1(CNC(=O)C2CCN(S(=O)(=O)c3cccc(C(F)(F)F)c3)CC2)CCCCC1 | -34.6
OCCc1ccc(O)c(-n2nc3ccccc3n2)c1 | -17.1
NC(=O)C1CCN(C(=O)c2cc3n(n2)C(C(F)(F)F)CC(c2ccco2)N3)CC1 (stereo not shown) | 14.8
CC(=O)Oc1ccc2oc(=O)c3c(c2c1)CCCN3C(=O)CN1CCOCC1 | 1.97
Cc1ccc2nc(-c3cccc(Br)c3)cc(C(=O)NC3CC3)c2c1 | 13.7
CCc1nnc(NC(=O)CN2CCN(c3nc(-c4ccccc4)cs3)CC2)s1 | -11.8
Cc1nn(C(C)C)c(C)c1[C@@H]1C[C@H]2CN(Cc3cccc(Cl)c3)C(=O)[C@]23CCCN13 | -29.2
CC1CCN(C(=O)C2CCCCN2S(=O)(=O)c2cccc([N+](=O)[O-])c2)CC1 (stereo not shown) | 1.35
Cc1ccc(CN2CC(C(=O)N3CC(C)CC(C)C3)CC2=O)cc1 (stereo not shown) | -6.13
O=C(N/C=C\c1ccccc1)NCc1ccc(Cl)cc1 | 1.95
O=C(CN1CCN(Cc2ccc(Cl)cc2)CC1)N/N=C/c1ccncc1 | -80.1
O=C(Nc1ccc(Br)cc1Br)c1cccc2c1C(=O)N(C1CCCCC1)C2 | 12.8
O=C(Nc1ccc(Cl)c(Cl)c1)C1C2C=CC3(O2)C1C(=O)N(CCN1CCCCC1)C3C(=O)NC1CCCCC1 (stereo not shown) | -60.8
Cc1c(C)c2ccc(OC(C)C(=O)NC3CC(C)(C)NC(C)(C)C3)cc2oc1=O (stereo not shown) | 7.7
Cc1ccc(N2OC3C(=O)NC(=O)C3C2c2ccco2)cc1 (stereo not shown) | 7.89
O=C(CCS(=O)(=O)c1ccccc1)N1CCN(c2ccc(F)cc2)CC1 | -35.9
CC1CN(C(=O)/C=C/c2ccc(SC(F)F)cc2)CC(C)O1 (stereo not shown) | -59.6
Nc1c(-c2cccc(Cl)c2)cnn1-c1cccc([N+](=O)[O-])c1 | -41.4
COc1cc(C(=O)OC(C)CN2C(C)CCCC2C)cc(OC)c1OC.Cl (stereo not shown) | -50.2
O=C(NCCCN1CCOCC1)c1ccc([N+](=O)[O-])cc1[N+](=O)[O-] | 10.5
C=CCn1c(=O)c2c(nc3n2CCN3c2cccc(Cl)c2C)n(C)c1=O | -15
Cc1coc2c(C)c3oc(=O)c(CCC(=O)N4C[C@H]5C[C@@H](C4)c4cccc(=O)n4C5)c(C)c3cc12 | -50.6

Compound | hERG current change (%, negative = inhibition) at 10uM [%]
C/C(=N/Nc1nc(-c2ccccc2)cc(-c2ccc(F)cc2)n1)c1cccc(N)c1 | 3.2
O=C(CCC(=O)N/N=C/c1ccc(Br)s1)NCc1ccccc1 | 5.19
CC(C)CCCN1CCN=C1Nc1ccccc1 | -3.11
COc1ccc(C(=O)NCC(=O)OCC(=O)c2ccc3c(c2)NC(=O)CO3)cc1OC | -22
O=c1[nH]c2ccc(S(=O)(=O)N3CCN(Cc4ccccc4)CC3)cc2[nH]c1=O | -1.75
O=C(NC(=O)N1CCCCC1)c1ccc(Cl)cc1 | 15.7
CC(C)=CCN1CCN(Cc2cccc3c2OCO3)CC1CCO (stereo not shown) | -12.6
COc1cc(Cl)c(C)cc1NC(C)C(=O)Nc1cc(C(F)(F)F)ccc1N1CCOCC1 (stereo not shown) | -2.59
Cc1c(C(=O)N2CCN(c3ccc([N+](=O)[O-])cc3)CC2)oc2ccccc12 | -72.8
CC(C)(C)NC(=S)N/N=C/c1cc(Br)c(O)c(Br)c1 | 29.8
CNCC(O)COc1ccccc1 (stereo not shown) | -5.69
O=C(CN1CCN(Cc2ccccc2)CC1)N/N=C/c1ccc(Br)s1 | -60
Cc1ccccc1/C=C1\SC(=S)N(/N=C/c2cc([N+](=O)[O-])ccc2O)C1=O | 8.13
Cc1ccc(-c2cc(-c3ccccc3)cc(-c3ccccc3)[n+]2-c2ccc(C(=O)O)cc2)cc1.[O-][Cl+3]([O-])([O-])[O-] | 4.17
CC(C)C(=O)Nc1ccccc1N1CCN(C(=O)c2ccccc2)CC1 | -14.2
CN(Cc1nccs1)C(=O)C1CCC(=O)N(CCc2cccc(F)c2)C1 (stereo not shown) | -12.4
CCCn1c(N)c(N(CCOC)C(=O)c2ccc([N+](=O)[O-])c(C)c2)c(=O)[nH]c1=O | 35.8
O=C(N/C(=C\c1cccc([N+](=O)[O-])c1)C(=O)N1CCCCC1)c1cccs1 | 7.93
COc1ccc(C(=O)Nn2cnc3ccccc3c2=O)cc1[N+](=O)[O-] | -4.64
CC(=O)Nc1ccc(S(=O)(=O)Oc2ccc(C(=S)N3CCCCC3)cc2)cc1 | -16.6
CC(C)N1CCN(Cc2nc(-c3ccccc3)cs2)CC1CCO (stereo not shown) | -47.7
COc1ccccc1CNC(=O)COc1ccc(C)nc1[N+](=O)[O-] | 18.3
Cc1ccc2nc(N(CCCN(C)C)C(=O)CS(=O)(=O)c3ccccc3)sc2c1.Cl | -22.7

Compound | hERG current change (%, negative = inhibition) at 10uM [%]
CCCCn1c(O)c(/C=C/C=C/C=Nc2ccccc2)sc1=S | 31
COc1ccc(C(CCN2CCCCC2)c2c(O)cc(OC)cc2OC)cc1 (stereo not shown) | -75.2
O=C(CCCn1c(=O)oc2ccccc21)N1CCN(c2ccccn2)CC1 | -47.6
COc1ccc(C)cc1NC(=O)C(NCC1CCCO1)c1ccccc1 (stereo not shown) | -51.4
Cc1cccc(N(Cc2cc3cc(C)ccc3[nH]c2=O)C(=O)c2cccs2)c1 | 5.95
CNC(=O)c1c(NC(=O)c2ccc(S(=O)(=O)N3CC(C)OC(C)C3)cc2)sc2c1CCN(C(C)C)C2 (stereo not shown) | -26.9
Cc1ccc(-c2nnc3ccc(SCC(=O)N4CCCc5ccccc54)nn23)cc1 | -12.5
CCOC(=O)C1CCN(S(=O)(=O)c2ccc(OC)c(C(=O)N3CCCCC3)c2)CC1 | 12.5
Cc1ccc(NC(=O)CNC(=O)c2ccco2)nc1 | 17.3
O=C(CCC1CCCCC1)NCCN1C2=NC[C@H](Cc3ccccc3)N2C[C@H]1Cc1ccc(O)cc1 | -42
COc1ccc(NC(=O)C2CCCN(c3c4c(nc5ncnn35)CCC4)C2)cc1 (stereo not shown) | -61.6
COc1ccccc1N1CCN(C2CCN(C(=O)COc3cccc(C)c3)CC2)CC1.O=C(O)C(=O)O | -67.8
O=C(c1cccc(S(=O)(=O)Nc2ccccc2F)c1)N1CCN(c2ccccc2F)CC1 | -21.5
O=C(NC1CCCCCCC1)c1ccc(F)cc1 | 4.61
CCOC(=O)N1CCC(NC(=O)CC2C(=O)NCCN2Cc2ccccc2F)CC1 (stereo not shown) | 11.8
COC(=O)C1=C(C)N(CCCC(=O)O)C(=O)NC1c1cccc2ccccc12 (stereo not shown) | 5.92
COc1ccc(NC(=O)CN2CCN(CC(=O)Nc3ccccc3F)CC2)c(OC)c1 | -63.5
CC(C)Oc1ccc(CN2CCC(n3nccc3NC(=O)C3CC3)CC2)cc1 | -79.4
O=C(CN(Cc1ccco1)C(=O)c1ccccc1F)Nc1ccccc1C(F)(F)F | 2.3
COc1ccc(S(=O)(=O)N2CCC(C(=O)NC3(C)CCS(=O)(=O)C3)CC2)cc1OC (stereo not shown) | 7.87
COc1ccc(CC2(CO)CCN(Cc3cnn(-c4ccccc4)c3)CC2)cc1 | -77.6
O=C(CSc1ccccc1)N1CCN(c2ccccn2)CC1 | -24.6
